# Experiments:
# [1] = tested on: DYRK2
# [2] = tested on: EIF2AK1
# [3] = tested on: EPHA1
# [4] = tested on: EPHA2
# [5] = tested on: EPHA4
# [6] = tested on: EPHA6
# 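Note: kd values determined as follow-up on hits from a single-replicate KINOMEscan panel screen.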
smiles,measurement,setting,value
CC(C)(C)OC(=O)NC1CCCN(c2cc(-c3ccc4c(N)n[nH]c4c3)nc(N)n2)C1 (stereo not shown) [GSK2286096],Kd,[1],0.44 µM
FC(F)(F)c1ccc(-c2cc(-c3c[nH]nc3-c3ccccn3)ccn2)cc1 [GW599550],Kd,[2],> 10 µM
Clc1cccc(-c2nc(Nc3ccncc3)c3ccccc3n2)c1 [GW873004],Kd,[3],> 10 µM
CCC(CC)(CC)n1cnc2c(N)ncnc21 [SKF-97620],Kd,[4],> 10 µM
O=C(Nc1n[nH]c2nc(-c3ccco3)c(Br)cc12)c1ccc(CN2CCCC2)cc1.O=C(O)[C@H](O)[C@@H](O)C(=O)O [SB-742352],Kd,[5],> 10 µM
same,Kd,[6],> 10 µM
FC(F)(F)c1ccc(-c2nn3ncccc3c2-c2ccnc(Nc3cccc(C(F)(F)F)c3)n2)cc1 [GW828205],Kd,[5],> 10 µM
